# Measurements taken from PubChem BioAssay AID1645838 (ICCB-Longwood Screening Facility, Harvard Medical School, 2021).
# The campaign covered roughly 2,000 compounds. About 100 (5%) were called active. No stated cut-off is given here; in the data, active means z-score above about 2; inactive means the rest. What follows is part of a selection rich in actives, with near analogues and random picks from the rest. Residues, ends and D or L forms follow the SMILES beside them. *: point of attachment. Cbz = O=C(OCc1ccccc1)*
# Assay: supercomplex reporter luminescence per Hoechst cell count – Hoechst nuclei count (AID 1645838);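 further: control cybrid cells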;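 on z-score: higher means more mitochondrial supercomplex formation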
# Settings: Cells, luminescence/Hoechst cell count ratio; for z-score: stronger effect = higher value; for cell count: measured here: cell number, Hoechst nuclei count
# [1] = library stock concentration (final well concentration not given) 80 uM
# [2] = library stock concentration (final well concentration not given) 400 uM
# [3] = library stock concentration (final well concentration not given) 2 mM
# [4] = library stock concentration (final well concentration not given) 10 mM
# [5] = library stock concentration (final well concentration not given) 46 uM
# [6] = library stock concentration (final well concentration not given) 278 uM
# [7] = library stock concentration (final well concentration not given) 1.67 mM
structure (smiles),measurement,setting,value
CCCCC[C@H](O)/C=C/[C@@H]1[C@@H](C/C=C\CCCC(=O)NCCO)[C@@H](O)C[C@H]1O,z-score,,-0.4 (inactive)
same,cell count,,5500
COc1ccc(C2(O)CCC(N3CCC(NC(=O)CNC(=O)c4cccc(C(F)(F)F)c4)C3)CC2)cn1 (configuration not stated),z-score,[1],0.226 (inactive)
same,z-score,[2],0.00991 (inactive)
same,z-score,[3],-0.208 (inactive)
same,z-score,[4],-0.124 (inactive)
same,cell count,[1],5820
same,cell count,[2],5470
same,cell count,[3],6300
same,cell count,[4],5360
CC(C)CC(C=O)NC(=O)C(CC(C)C)NC(=O)C(CC(C)C)NC(=O)OCc1ccccc1 (stereo not drawn) (Cbz-Leu-Leu-Leu-aldehyde; configuration not given here),outcome,library stock 1.67 mM,inactive; censored for cell count
same,outcome,library stock 10 mM,inactive; censored for cell count
same,z-score,[5],-0.417 (inactive)
same,z-score,[6],-0.122 (inactive)
same,cell count,[5],6590
same,cell count,[6],5640
Cc1cc(N2CCOCC2)cc2[nH]c(-c3c(NCC(O)c4cccc(Cl)c4)cc[nH]c3=O)nc12 (configuration not stated),z-score,[1],0.23 (inactive)
same,z-score,[2],0.0421 (inactive)
same,z-score,[3],0.963 (inactive)
same,z-score,[4],5.5 (active)
same,cell count,[1],5280
same,cell count,[2],5710
same,cell count,[3],4590
same,cell count,[4],1770
CCCCC[C@H](O)/C=C/[C@H]1[C@H](O)CC(=O)[C@@H]1C/C=C/CCCC(=O)O,z-score,,0.327 (inactive)
same,cell count,,4880
CC(C)=CCC/C(C)=C/CC/C(C)=C/CC[C@]1(C)CCc2c(C)c(O)c(C)c(C)c2O1,z-score,,-0.823 (inactive)
same,cell count,,5060
NS(=O)(=O)OCC1CC(n2ccc3c(NC4CCc5ccccc54)ncnc32)CC1O (configuration not stated),outcome,library stock 1.67 mM,inactive; censored for cell count
same,outcome,library stock 10 mM,inactive; censored for cell count
same,z-score,[5],1.02 (inactive)
same,z-score,[6],4.89 (active)
same,cell count,[5],5390
same,cell count,[6],2380
CCCCC[C@H](O)/C=C/[C@H]1CC[C@@H](O)[C@@H]1C/C=C\CCCC(=O)O,z-score,,-0.672 (inactive)
same,cell count,,5720
NCc1cccc2ccncc12,z-score,,-0.00644 (inactive)
same,cell count,,5160
CCCCC/C=C/C=C1/C=CC(=O)[C@@H]1CCCCCCC(=O)O,z-score,,-0.804 (inactive)
same,cell count,,5740
CN1c2ccc([N+](=O)[O-])cc2N=C(c2ccc(C(=O)O)cc2)c2cc3c(cc21)C(C)(C)CCC3(C)C,z-score,[5],-0.143 (inactive)
same,z-score,[6],-0.194 (inactive)
same,z-score,[7],-0.234 (inactive)
same,z-score,[4],-0.264 (inactive)
same,cell count,[5],5860
same,cell count,[6],5990
same,cell count,[7],5440
same,cell count,[4],4270
O=C(O)c1ccc2nc(-c3cc(Cl)cc(Cl)c3)oc2c1,z-score,[5],0.415 (inactive)
same,z-score,[6],0.328 (inactive)
same,z-score,[7],0.106 (inactive)
same,z-score,[4],0.34 (inactive)
same,cell count,[5],6810
same,cell count,[6],6930
same,cell count,[7],7500
same,cell count,[4],7380
O=C(O)c1cc2ccccc2c(Cc2c(O)c(C(=O)O)cc3ccccc23)c1O,z-score,[1],-0.00825 (inactive)
same,z-score,[2],0.355 (inactive)
same,z-score,[3],0.379 (inactive)
same,z-score,[4],0.06 (inactive)
same,cell count,[1],4700
same,cell count,[2],4390
same,cell count,[3],4510
same,cell count,[4],4530
O=C(O)c1cc(O)c2ccccc2c1O,z-score,[5],0.31 (inactive)
same,z-score,[6],1.17 (inactive)
same,z-score,[7],0.601 (inactive)
same,z-score,[4],2.64 (active)
same,cell count,[5],6560
same,cell count,[6],6080
same,cell count,[7],6240
same,cell count,[4],3940
Nc1ccc(O)c(C(=O)O)c1,z-score,,-0.67 (inactive)
same,cell count,,5710
C=C1C[C@H](O)[C@H](C/C=C\CCCC(=O)O)[C@H]1/C=C/[C@@H](O)CCCCC,z-score,,-0.218 (inactive)
same,cell count,,5720
CC(C)c1ccccc1S(=O)(=O)c1cc(N)c2ncccc2c1[N+](=O)[O-],z-score,[5],-0.201 (inactive)
same,z-score,[6],0.537 (inactive)
same,z-score,[7],0.241 (inactive)
same,z-score,[4],2.73 (active)
same,cell count,[5],6190
same,cell count,[6],6010
same,cell count,[7],6020
same,cell count,[4],4420
CC(C)(O)c1ccccc1CCC(SCC1(CC(=O)O)CC1)c1cccc(C=Cc2ccc3ccc(Cl)cc3n2)c1 (configuration not stated),z-score,[1],0.0351 (inactive)
same,z-score,[2],-0.104 (inactive)
same,z-score,[3],-0.0351 (inactive)
same,z-score,[4],-0.342 (inactive)
same,cell count,[1],5230
same,cell count,[2],5680
same,cell count,[3],5330
same,cell count,[4],4770
CCCCC[C@H](O)/C=C/[C@H]1[C@H](O)CC(=O)[C@H]1C/C=C\CCCC(=O)OC(C)C,z-score,,0.469 (inactive)
same,cell count,,4980
CCCNC(=O)C1OC1C(=O)N[C@@H](C(=O)N1CCCC1C(=O)O)C(C)CC (some centres not stated),z-score,[1],-0.18 (inactive)
same,z-score,[2],0.0728 (inactive)
same,z-score,[3],-0.0724 (inactive)
same,z-score,[4],-0.194 (inactive)
same,cell count,[1],4940
same,cell count,[2],4970
same,cell count,[3],4760
same,cell count,[4],5370
O=c1c(-c2ccc(O)cc2)coc2cc(O)ccc12,z-score,,0.504 (inactive)
same,cell count,,5430
O=c1c(-c2ccc(O)c(O)c2)coc2cc(O)ccc12,z-score,[5],-0.245 (inactive)
same,z-score,[6],-0.0571 (inactive)
same,z-score,[7],-0.19 (inactive)
same,z-score,[4],0.665 (inactive)
same,cell count,[5],6940
same,cell count,[6],6400
same,cell count,[7],6560
same,cell count,[4],5440
O=c1c(-c2ccc(O)cc2)coc2cc(O)cc(O)c12,z-score,,0.997 (inactive)
same,z-score,[5],0.276 (inactive)
same,z-score,[6],-0.193 (inactive)
same,z-score,[7],0.316 (inactive)
same,z-score,[4],2.63 (active)
same,cell count,,5200
same,cell count,[5],6440
same,cell count,[6],6300
same,cell count,[7],6710
same,cell count,[4],5450
O=C(Oc1nsnc1N1CCCCC1)N1CCOCC1,z-score,[1],0.263 (inactive)
same,z-score,[2],0.6 (inactive)
same,z-score,[3],0.737 (inactive)
same,z-score,[4],1.45 (inactive)
same,cell count,[1],4950
same,cell count,[2],4960
same,cell count,[3],4530
same,cell count,[4],4260
CCCCCCCCCCCCCCC(F)C(=O)O (configuration not stated),z-score,,-0.112 (inactive)
same,cell count,,5870
